Screening results: PubChem BioAssay, National Center for Advancing Translational Sciences (NCATS)
Marburg entry inh: inhibitors of Marburg virus binding or cell entry. AID 540276. Marburg virus pseudotyped entry inhibition, cell reporter. 300,000 tested, 1.8% active. Potency, µM (series often up to 37.8 µM), without a hit: at the top dose activity change, negative = inhibition, most hits filed as inhibitors; calls by dose curve; tested in HEK293 cells; further: potency means the concentration at half of the fitted maximal effect
FMDV antiviral: antivirals against foot and mouth disease virus | FMDV antiviral cell-based qHTS | Potency, µM (doses to about 57.9 µM), inactives show at the top dose activity change, negative = inhibition, hits mostly inhibitors | 410,000 tested, 1.2% active | AID 1159524; calls by dose curve; tested in HEK293T cells; further: read-out not given here; potency means the concentration at half of the fitted maximal effect; nearly all actives have a fitted effect of over 45% in size
LASV entry inh: blocks Lassa virus binding to or entry into cells; Lassa virus pseudotype entry inhibition, cell reporter; Potency, µM (top dose mostly 37.9 µM), for the others: top-dose activity change, negative = inhibition, usual class: inhibitors; 300,000 tested, 1.2% active; AID 540256; calls by dose curve; tested in HEK293 cells; further: potency means the concentration at half of the fitted maximal effect; nearly all actives have a fitted effect of over 50% in size
HCMV antiviral: human cytomegalovirus inhibition. HFF cells, HCMV-luciferase reporter, 72 h; hits give low values. activity change, negative = inhibition, % at 57.5 µM. 410,000 tested, 4.5% active. AID 1259415; in the data active means activity change below about -60%; inconclusive means no clear call, values can overlap the other calls; inactive means above about -39%
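Screen run at 2 compound doses on HFFs infected with reporter HCMV, MOI 1 PFU/cell. Luciferase activity from cell lysates at 72 h post infection gave inhibition relative to buffer-only and Salinomycin wells.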
The depositor's hits bear a star; ? = inconclusive; . = not tested or not shown; ! = a repeat was not active; [ ] = dose if it differs, or a comment. An excerpt weighted towards active compounds, which were near 6.2% of everything screened. On the % scale 0 is the no-effect control and ±100 the full control effect.

SMILES	Marburg entry inh	FMDV antiviral	LASV entry inh	HCMV antiviral
CCC1CN(CCNC(=O)c2cc3ccccc3oc2=O)Cc2cc(OC)ccc2O1 (stereo unspecified)	.	-1%	.	.
O=C(Nc1cccc(Cl)c1Cl)C1CC(=O)N(c2ccc(Br)cc2)C1 (stereo unspecified)	?	?	-5%	-92*
Oc1cc(-c2cccs2)cc2c1OCCN(Cc1cn[nH]c1-c1ccc(Cl)cc1)C2	.	1%	.	.
Cc1ccc(NC(=O)/C(C#N)=C/c2cc(C)n(-c3ccc(Br)cc3)c2C)cc1C	.	?	10%[46.1 µM]	-108*
O=C(CCCn1c(=S)[nH]c2ccsc2c1=O)Nc1ccc2c(c1)OCCO2	12%[46.1 µM]	-18%	.	-75*
CCOC(=O)N1CCN(C(=O)CCC(=O)c2ccc(OCC)cc2)CC1	13%[46.1 µM]	7%	11µM*	-28
COc1ccc([C@]23Cc4cc(C#N)ccc4[C@H](O2)c2c(cc(C)n(-c4ccccc4)c2=O)O3)cc1	2%[14.2 µM]	.	.	.
CC(=O)n1cc(/C=N/NC(=O)c2sc(C)nc2C)c2ccccc21	-16%	0%	0%	29
Cc1cc(N/N=C/c2ccc(O)c(C)c2O)nc(-c2ccccc2O)n1	?	-16%	?	-103*
COc1cc(=O)n2c(c1C(=O)NC(C)c1ccco1)CCN(Cc1ccc3nsnc3c1)CC2 (stereo unspecified)	.	0%	.	.
CCc1nc(NC(C)C)c2oc3ccccc3c2n1	13%	-26%	9%	-3
CC1(C2CC2)NC(=O)N(CC(=O)N2CCN(c3cccc(C(F)(F)F)c3)CC2)C1=O (stereo unspecified)	-5%	35µM*	-13%	?
COc1ccc(Br)cc1CNC(=O)C1COc2ccccc2C1 (stereo unspecified)	.	0%	?	-6
CC(=O)N1c2ccc(S(=O)(=O)N3CCCCCC3)cc2CC1C(=O)NCc1ccc(Cl)cc1 (stereo unspecified)	.	14%	-8%[46.1 µM]	15
CCCc1ccc(S(=O)(=O)N2CCC(c3nnc(-c4cccc(C)c4)o3)CC2)cc1	-25%[46.1 µM]	5%	2%[46.1 µM]	-78*
CCOC(=O)N1CCN(C(=O)CSc2nc3nc(C)cc(C)n3n2)CC1	22%	-6%	22%	22
COCC1CCCN(Cc2ccc3c(c2)CN(C(=O)c2ccc(OC)nc2OC)CCO3)C1 (stereo unspecified)	.	2%	.	.
CC(=O)c1c(C)[nH]c(C(=O)NCCc2cccc(C)c2)c1C	-29%	3%	-25%	89
Cn1cc(CN2CCC(C3(c4ccccn4)NC(=O)N(CC4CCCO4)C3=O)CC2)c2ccccc21 (stereo unspecified)	.	-3%	.	.
CC(=O)c1cccc(NC2c3ccccc3C(=O)N2Cc2ccco2)c1 (stereo unspecified)	.	?	.	188
CCOC(=O)c1c(C)[nH]c(C(=O)OC/C(O)=C(\C#N)c2nc3ccccc3[nH]2)c1C	-24%	-6%	-15%	.
C=C(C)CCC(C)N1CCC(n2nccc2NC(=O)CCOc2ccccc2)CC1 (stereo unspecified)	-19%	-23%	?	-89*
CC(C)N[C@@H](C)Cc1ccc(I)cc1	16µM*	.	.	.
Cc1cc(C(=O)Nc2ccccc2-c2nc(CNC(=O)c3ccc(F)cc3F)c(C)o2)c(C)o1	.	-2%	.	.
CC1(c2ccc(Cl)cc2)CC(C)(C)N(C(=O)c2cccc(F)c2)c2ccccc21 (stereo unspecified)	.	-6%	-14%[46.1 µM]	-65*
SMILES	Marburg entry inh	FMDV antiviral	LASV entry inh	HCMV antiviral
O=C1[C@@H]2[C@H]3[C@H](O)[C@H](O)CC(=NOC[C@@H](O)COCc4ccco4)[C@H]3CC[C@H]2C(=O)N1C[C@@H]1CCCO1	4%[14.2 µM]	.	.	.
COc1ccc(-c2nc(CCNC(=O)c3cccs3)cs2)cc1OC	.	?	?	-84*
Cc1c(NC(=O)Nc2cccc(C(F)(F)F)c2)sc2nc3n(c(=O)c12)CCC(C)CC3 (stereo unspecified)	-1%[46.1 µM]	?	.	-8
CCCCCCC(=O)Nc1cc2nc3c(nc2cc1C)c(=O)n(C)c(=O)n3C	1%[46.1 µM]	-14%	2%[46.1 µM]	15
COc1ccccc1N1CCN(C(=O)c2ccc3c(c2)N(Cc2cc(C)ccc2C)C(=O)c2ccccc2S3(=O)=O)CC1	?	-4%	?	-67*
CCc1ccc(OCC(=O)NC(NC(=S)Nc2ccccc2)C(Cl)(Cl)Cl)cc1 (stereo unspecified)	?	0%	?	-27
Cc1cccc(CN2C(=O)c3ccccc3Sc3ccc(C(=O)NCCCN4CCOCC4)cc32)c1	.	-11%	-13%[46.1 µM]	-64*!
COc1ccc(Nc2nc(-c3ccc(C)cc3)nc3ccccc23)c(OC)c1	.	-9%	11%[46.1 µM]	-32
COc1cc(/C=C/C(=O)c2ccc3c(c2)OCCO3)cc(OC)c1OC	.	?	.	-99*
CCCn1c(=S)[nH]c2cc(C(=O)N3CCN(C(=O)OCC)CC3)ccc2c1=O	-25%[46.1 µM]	-18%	-1%[46.1 µM]	0
CCOC(=O)c1c(NC(=O)CSc2nncs2)sc(C)c1-c1ccccc1	?	?	?	-64*
Cc1ccc(NC(=O)Nc2ccc3nc(N4CCN(C)CC4)cc(C)c3c2)cc1C	.	-2%	?	-100*
COC(=O)c1ccc(NC(=O)c2nn(C)c3c2COc2ccccc2-3)cc1	?	?	?	-71*
CC(C)c1ccc(N(CC(=O)NCCc2ccccc2)C(=O)c2csnn2)cc1	?	0%	?	-9
O=C(CN(c1ccc(Cl)c(C(F)(F)F)c1)S(=O)(=O)c1ccccc1)N1CCc2ccccc2C1	.	-6%	-14%[46.1 µM]	-17
Cc1cccc(NC(=O)c2ccccc2-c2ccccc2)c1	-13%[46.1 µM]	-18%	3%	-104*
COc1ccccc1NC(=S)N(Cc1ccco1)Cc1cc2ccc(C)c(C)c2[nH]c1=O	11µM*	-22%	?	?
O=C(Nc1cccc(Cl)c1)c1ccc2c(c1)SC1=NS(=O)(=O)CCN12	?	-19%	?	-79*
O=C(c1ccccc1F)N1CCN(S(=O)(=O)c2ccc3ccccc3c2)CC1	.	-21%	.	-39
CCCn1c(=O)c2sccc2n2c(CCCC(=O)NC3CCCCC3)nnc12	.	-2%	21%[46.1 µM]	9
CCCCCC[n+]1ccccc1/C=C/c1ccc(N(C)C)cc1	.	?	.	-97*
CCOC(=O)C(Oc1ccc2c(-c3ccc(OC)cc3)cc(=O)oc2c1C)c1ccccc1 (stereo unspecified)	?	?	13µM*	-24
C(=Cc1cccnc1)c1ccncc1	-10%[46.1 µM]	17%	-2%[46.1 µM]	-26
CCOc1ccc(Nc2nc(N)c3ccccc3n2)cc1	4.5µM*	8.9µM*	?	-2
NC(=Nc1nc(-c2ccccn2)cc2ccccc12)c1ccccn1	?	0%	0.56µM*	-101*
SMILES	Marburg entry inh	FMDV antiviral	LASV entry inh	HCMV antiviral
O=C(Nc1ccncc1)c1c(Cl)cccc1Cl	.	-2%	.	-66*
CCCNC(=O)c1nnc2n1CCN(C(=O)CCc1ccccc1)C2	.	.	.	-10
CCN(CC)CCNC(=O)c1cnn(-c2nccc(-c3cc4ccccc4o3)n2)c1C	.	-9%	.	.
O=C(NC(=O)c1ccccc1O)c1ccc(C(F)(F)F)cc1	?	-25%	?	-5
COc1ccc(C2CC(c3ccccc3)=NN2S(=O)(=O)c2ccc(C)cc2)c(OC)c1 (stereo unspecified)	?	60%	?	-63*
COc1ccc(NC(=O)c2nc(S(=O)(=O)Cc3ccc(C)cc3)ncc2Cl)cc1	?	?	?	-97*
OC(CNCc1ccco1)Cn1c2ccccc2c2ccccc21 (stereo unspecified)	16µM*	-7%	?	56
CN1Cc2sccc2C(c2ccc(O)c(O)c2)C1 (stereo unspecified)	16%	.	-8%	.
Cc1ccc2[nH]c3c(c2c1)CCC[C@H]3C(N)=O	5%	.	.	.
